# According to PubChem BioAssay (Tox21):
# Results filed as inconclusive are left out. Entries that show only a call come without a potency. The source made the active and inactive calls. The call rests on the fitted dose curve; in most records, active means well fitted curve in the direction sought with a large enough effect in the repeat runs; inconclusive means weak or mixed curves; inactive means no such curve, though single readings can be large; an effect the other way counts as inactive or inconclusive.
# Key:
# [1] = biological target: Cytochrome P450 2C19 (Homo sapiens) (UniProt P33261); assay: Cytochrome P450 Family 2 Subfamily C Member 19 (CYP2C19) small molecule antagonists: luciferase reporter qHTS assay (AID 1671197); settings: P450-Glo CYP2C19 enzyme, luciferin luminescence, 1 h; series mostly up to 52.9 µM; further: nearly all actives have a fitted effect of over 65% in size; further: potency means the concentration at half of the fitted maximal effect
# How it was run: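 Light output is proportional to CYP2C19 activity: proluciferin substrate is converted to luciferin, then detected by a luciferin detection reagent that also stops the 1 h, 37C NADPH-driven reaction. Ketoconazole serves as positive control.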
# [2] = biological target: Cytochrome P450 2C9 (Homo sapiens) (UniProt P11712); assay: Cytochrome P450 Family 2 Subfamily C Member 9 (CYP2C9) small molecule antagonists: luciferase reporter qHTS assay (AID 1671198); settings: P450-Glo CYP2C9 enzyme assay, luciferin luminescence; series mostly up to 115 µM; further: nearly all actives have a fitted effect of over 50% in size; further: potency means the concentration at half of the fitted maximal effect
# How it was run: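 P450-Glo proluciferin substrate with CYP2C9 enzyme; 10 min RT preincubation, then NADPH regeneration 1 h at 37C; luciferin detection reagent 20 min RT, luminescence in relative luminescence units.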
# [3] = biological target: Voltage-gated inwardly rectifying potassium channel KCNH2 (Homo sapiens) (UniProt Q12809); assay: Human Ether-a-go-go-Related Gene (hERG) channel small molecule antagonists: fluorescence cell-based qHTS assay (AID 1671200); settings: hERG-U2OS cells, FluxOR thallium flux fluorescence; series mostly up to 76.8 µM;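 further: hERG-expressing U2OS cells given a thallium stimulus after FluxOR II dye loading; nearly all actives have a fitted effect of over 50% in size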
# How it was run: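 hERG-U2OS cells plated overnight at 37 C, loaded with FluxOR II dye 1 h at RT in dark; after 10 min, thallium stimulus added. Fluorescence (480/540 nm) read kinetically for 2 min at 1 s intervals.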
# [4] = biological target: Cytochrome P450 3A4 (Homo sapiens) (UniProt P08684); assay: Cytochrome P450 Family 3 Subfamily A Member 4 (CYP3A4) small molecule antagonists: luciferase reporter qHTS assay (AID 1671201); settings: P450-Glo CYP3A4 enzyme, luciferin luminescence, 1 h; series mostly up to 115 µM; further: nearly all actives have a fitted effect of over 50% in size
# How it was run: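 P450-Glo CYP3A4 luminescent assay: compounds preincubated 10 min at room temperature with enzyme and proluciferin substrate, NADPH regeneration added, 1 h room-temperature reaction, stopped with luciferin detection reagent; luminescence read after 20 min. Ketoconazole positive control.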
# [5] = biological target: Cytochrome P450 1A2 (Homo sapiens) (UniProt P05177); assay: Cytochrome P450 Family 1 Subfamily A Member 2 (CYP1A2) small molecule antagonists: luciferase reporter qHTS assay (AID 1671199); settings: P450-Glo CYP1A2 enzyme, luciferin luminescence, 1 h; series mostly up to 53 µM; further: nearly all actives have a fitted effect of over 50% in size; further: potency means the concentration at half of the fitted maximal effect
# How it was run: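 Luminescence from luciferin formed by CYP1A2 from a proluciferin substrate, read 20 min after detection reagent. Compound was pre-incubated 10 min with enzyme-substrate, and reaction started with NADPH regeneration solution for 1 h at room temperature; furafylline control.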
# Sequence of Cytochrome P450 3A4 (Homo sapiens) (P08684 whole entry, looked up): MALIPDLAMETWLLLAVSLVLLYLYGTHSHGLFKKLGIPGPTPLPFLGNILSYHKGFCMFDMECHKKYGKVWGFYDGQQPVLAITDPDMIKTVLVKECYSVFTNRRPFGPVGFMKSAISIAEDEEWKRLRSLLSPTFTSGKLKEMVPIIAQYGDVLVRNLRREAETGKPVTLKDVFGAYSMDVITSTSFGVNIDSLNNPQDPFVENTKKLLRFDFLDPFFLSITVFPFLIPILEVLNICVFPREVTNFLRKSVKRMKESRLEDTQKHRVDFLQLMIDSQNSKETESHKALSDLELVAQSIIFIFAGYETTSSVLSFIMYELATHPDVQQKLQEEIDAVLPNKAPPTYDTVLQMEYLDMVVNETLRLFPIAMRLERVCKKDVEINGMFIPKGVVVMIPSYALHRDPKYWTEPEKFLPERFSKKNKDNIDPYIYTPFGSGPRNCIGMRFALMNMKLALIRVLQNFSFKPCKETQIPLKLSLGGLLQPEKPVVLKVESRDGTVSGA
# Sequence of Cytochrome P450 1A2 (Homo sapiens) (P05177 whole entry, looked up): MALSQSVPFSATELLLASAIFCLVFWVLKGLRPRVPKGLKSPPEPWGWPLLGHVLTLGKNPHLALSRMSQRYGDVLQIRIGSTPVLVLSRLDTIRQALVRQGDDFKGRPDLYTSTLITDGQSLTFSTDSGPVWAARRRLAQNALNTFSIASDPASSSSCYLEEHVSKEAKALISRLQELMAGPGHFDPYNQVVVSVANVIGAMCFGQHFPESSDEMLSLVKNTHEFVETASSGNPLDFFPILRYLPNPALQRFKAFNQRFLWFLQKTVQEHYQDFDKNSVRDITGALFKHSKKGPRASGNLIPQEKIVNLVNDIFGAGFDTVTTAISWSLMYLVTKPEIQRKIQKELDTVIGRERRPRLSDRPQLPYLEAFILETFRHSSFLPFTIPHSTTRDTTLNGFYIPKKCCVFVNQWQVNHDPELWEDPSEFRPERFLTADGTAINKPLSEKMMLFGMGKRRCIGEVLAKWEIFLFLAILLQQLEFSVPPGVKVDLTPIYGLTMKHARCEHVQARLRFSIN
# Sequence of Voltage-gated inwardly rectifying potassium channel KCNH2 (Homo sapiens) (Q12809 whole entry, looked up): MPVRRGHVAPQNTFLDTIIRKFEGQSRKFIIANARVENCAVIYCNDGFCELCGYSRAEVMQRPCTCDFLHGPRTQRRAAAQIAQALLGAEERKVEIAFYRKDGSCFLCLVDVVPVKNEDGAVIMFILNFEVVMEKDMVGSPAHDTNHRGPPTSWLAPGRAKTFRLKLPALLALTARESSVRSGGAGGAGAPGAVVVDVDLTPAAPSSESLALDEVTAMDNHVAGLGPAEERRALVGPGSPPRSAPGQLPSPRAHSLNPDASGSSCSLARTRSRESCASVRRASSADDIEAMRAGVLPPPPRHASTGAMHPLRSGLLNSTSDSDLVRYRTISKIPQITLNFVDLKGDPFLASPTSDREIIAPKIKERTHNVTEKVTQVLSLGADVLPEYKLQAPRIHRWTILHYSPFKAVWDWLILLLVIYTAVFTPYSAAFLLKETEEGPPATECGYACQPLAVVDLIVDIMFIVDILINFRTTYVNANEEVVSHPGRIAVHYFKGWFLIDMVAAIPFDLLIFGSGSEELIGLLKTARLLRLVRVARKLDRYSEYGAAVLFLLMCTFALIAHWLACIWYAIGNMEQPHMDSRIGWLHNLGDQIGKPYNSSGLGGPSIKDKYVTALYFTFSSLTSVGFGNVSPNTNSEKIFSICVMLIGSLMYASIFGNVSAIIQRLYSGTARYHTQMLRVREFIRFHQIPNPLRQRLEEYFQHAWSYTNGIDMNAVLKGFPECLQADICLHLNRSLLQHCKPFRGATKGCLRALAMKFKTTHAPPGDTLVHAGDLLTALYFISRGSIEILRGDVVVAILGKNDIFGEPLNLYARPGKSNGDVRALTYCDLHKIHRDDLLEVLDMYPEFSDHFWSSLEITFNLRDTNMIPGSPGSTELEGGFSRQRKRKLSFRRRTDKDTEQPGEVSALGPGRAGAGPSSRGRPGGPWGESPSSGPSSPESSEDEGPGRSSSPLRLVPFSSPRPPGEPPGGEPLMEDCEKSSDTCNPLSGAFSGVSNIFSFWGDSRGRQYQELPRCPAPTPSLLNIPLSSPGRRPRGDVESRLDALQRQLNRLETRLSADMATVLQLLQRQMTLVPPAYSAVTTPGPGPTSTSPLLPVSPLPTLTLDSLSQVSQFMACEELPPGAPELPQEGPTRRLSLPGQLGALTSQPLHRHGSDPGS
# Sequence of Cytochrome P450 2C19 (Homo sapiens) (P33261 whole entry, looked up): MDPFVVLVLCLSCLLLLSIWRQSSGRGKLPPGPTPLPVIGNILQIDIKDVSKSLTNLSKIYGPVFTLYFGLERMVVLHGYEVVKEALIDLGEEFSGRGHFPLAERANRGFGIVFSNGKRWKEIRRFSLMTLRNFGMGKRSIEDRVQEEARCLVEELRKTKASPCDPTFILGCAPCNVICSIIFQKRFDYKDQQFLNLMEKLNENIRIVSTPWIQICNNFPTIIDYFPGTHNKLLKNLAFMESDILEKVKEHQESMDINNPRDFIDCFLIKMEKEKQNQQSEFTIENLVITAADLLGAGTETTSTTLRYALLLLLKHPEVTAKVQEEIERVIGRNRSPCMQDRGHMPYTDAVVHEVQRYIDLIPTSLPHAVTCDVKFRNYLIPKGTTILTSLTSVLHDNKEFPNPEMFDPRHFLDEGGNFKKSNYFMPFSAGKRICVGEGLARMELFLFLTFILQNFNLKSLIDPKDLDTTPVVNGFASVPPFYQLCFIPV
# Sequence of Cytochrome P450 2C9 (Homo sapiens) (P11712 whole entry, looked up): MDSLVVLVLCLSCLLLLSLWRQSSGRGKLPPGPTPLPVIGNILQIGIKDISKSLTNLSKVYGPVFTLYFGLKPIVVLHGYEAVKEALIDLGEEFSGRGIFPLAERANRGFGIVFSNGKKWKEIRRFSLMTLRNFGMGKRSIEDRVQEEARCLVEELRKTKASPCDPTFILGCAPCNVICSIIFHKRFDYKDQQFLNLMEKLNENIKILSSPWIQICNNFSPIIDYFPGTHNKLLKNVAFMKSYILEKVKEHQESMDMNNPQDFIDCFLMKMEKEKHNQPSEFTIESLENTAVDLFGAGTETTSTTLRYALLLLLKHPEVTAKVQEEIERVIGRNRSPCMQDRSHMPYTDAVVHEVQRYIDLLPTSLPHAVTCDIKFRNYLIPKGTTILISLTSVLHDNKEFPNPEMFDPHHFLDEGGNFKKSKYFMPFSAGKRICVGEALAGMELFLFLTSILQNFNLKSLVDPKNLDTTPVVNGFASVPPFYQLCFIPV
SMILES,Potency [1],Potency [2],Potency [3],Potency [4],Potency [5]
CC(C)(C)C(=O)c1ccccc1,inactive,inactive,inactive,inactive,–
CCN(CC#N)c1cccc(C)c1,71 µM (active),–,inactive,inactive,28.3 µM (active)
N[C@H](C(=O)O)[C@@H](O)c1ccc(O)c(O)c1,inactive,–,inactive,inactive,inactive
CC(C(=O)O)c1cccc(Oc2ccccc2)c1 (stereo not given),inactive,–,inactive,inactive,inactive
CC1CCC(CO)CC1 (stereo not given),inactive,–,inactive,inactive,inactive
CC(C)(C)c1ccc(-c2ccc(C(C)(C)C)cc2)cc1,inactive,–,inactive,inactive,inactive
Cc1coc2ccccc2c1=O,inactive,–,inactive,inactive,15.5 µM (active)
CCCCCCCC1CCCC1=O (stereo not given),39.9 µM (active),–,inactive,inactive,inactive
CCOC(=O)c1cnc2c(cnn2CC)c1NN=C(C)C,30.9 µM (active),–,–,–,2.04 µM (active)
COCCOCC(OC)OC,inactive,–,inactive,inactive,inactive
Cc1ccc(C(=O)c2ccccc2)cc1,10 µM (active),31.7 µM (active),–,inactive,–
CO/N=C(\C(=O)N[C@@H]1C(=O)N2C(C(=O)O)=C(CSc3nc(=O)c(O)nn3C)CS[C@H]12)c1csc(N)n1,inactive,–,inactive,inactive,inactive
O=[N+]([O-])c1ccc(/C=N\O)o1,inactive,–,inactive,inactive,27.5 µM (active)
CCO[Si](OCC)(OCC)c1ccccc1,inactive,–,inactive,–,inactive
CC(=O)OCC(=O)[C@@]1(O)[C@H](C)C[C@H]2[C@@H]3CCC4=CC(=O)C=C[C@]4(C)[C@@]3(F)[C@@H](O)C[C@@]21C,inactive,–,inactive,–,inactive
